Data: PubChem BioAssay (NCATS)
Results filed as inconclusive are left out. Calls of active or inactive are those of the source. Unless noted, calls follow the shape of the dose curve; as a rule, active = well fitted curve in the direction sought with a large enough effect; inconclusive = small, poorly fitted or top-dose-only effect, or another doubt; inactive = no such curve, though single readings can be large; an effect the other way counts as inactive or inconclusive.

Key:
[1] = qHTS for differential inhibitors of proliferation of Plasmodium falciparum line 7G8 (AID 1815);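 also: parasite growth measured after three days of incubation; plate controls were vehicle wells for no effect and reference inhibitor wells for full effect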
[2] = qHTS for differential inhibitors of proliferation of Plasmodium falciparum line GB4 (AID 1816); conditions: Potency: Plasmodium falciparum GB4 proliferation inhibition;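 also: parasite growth measured after 72 h incubation; 0% = vehicle DMSO and -100% = reference inhibitor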
[3] = qHTS for differential inhibitors of proliferation of Plasmodium falciparum line 3D7 (AID 1876);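 also: parasite growth measured after three days of culture; 0% = vehicle wells and -100% = reference inhibitor wells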
[4] = qHTS for differential inhibitors of proliferation of Plasmodium falciparum line D10 (AID 1877);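 also: parasites grown with compound for 72 h before DNA staining; plate controls were vehicle wells for no effect and reference inhibitor wells for full effect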
[5] = qHTS for differential inhibitors of proliferation of Plasmodium falciparum line Dd2 (AID 1882); conditions: Potency: Plasmodium falciparum Dd2 proliferation inhibition;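 also: series mostly up to about 29 µM; compound exposure of 72 h on infected erythrocytes; plate controls were DMSO vehicle for no effect and 0.29 µM artemisinin for full effect; nearly all actives have a fitted effect of over 65% in size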
How it was run: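 SYBR Green I DNA fluorescence read-out, ex 485/em 535 nm. Signals were normalized to 0.29 uM artemisinin and DMSO wells, then corrected using vehicle-only plates flanking each stack. Parasite growth ran 72 h in erythrocytes before lysis.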

[6] = qHTS for differential inhibitors of proliferation of Plasmodium falciparum line W2 (AID 1883); conditions: Potency: Plasmodium falciparum W2 proliferation inhibition;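 also: parasites grown with compound for 72 h before lysis and staining; 0% = vehicle wells and -100% = control inhibitor wells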
[7] = qHTS for differential inhibitors of proliferation of Plasmodium falciparum line HB3 (AID 1886); conditions: Potency: Plasmodium falciparum HB3 proliferation inhibition;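 also: parasites grown with compound for 72 h before SYBR Green readout; plate controls were vehicle for no effect and reference inhibitor for full effect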
[8] = target: Ferritin light chain (Equus caballus) (UniProt P02791); assay: qHTS Validation Assay for Identification of Novel General Anesthetics (AID 2323); also: series mostly up to about 77 µM; % is scaled to controls: 0 for no effect and ±100 for the full control effect
Sequence of Ferritin light chain (Equus caballus) (P02791 2-175 limits assumed): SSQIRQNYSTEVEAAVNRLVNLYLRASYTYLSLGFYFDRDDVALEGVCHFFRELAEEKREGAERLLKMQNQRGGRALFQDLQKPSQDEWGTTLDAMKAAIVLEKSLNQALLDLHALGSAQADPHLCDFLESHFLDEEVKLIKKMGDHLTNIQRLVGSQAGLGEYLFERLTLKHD
How it was run: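 Fluorescence at 535 nm (excitation 380 nm) reported loss of 1-AMA binding to horse-spleen apoferritin (10 uM) in PBS with 50% saturated 1-aminoanthracene, after 10 min room-temperature incubation with compound; values from Hill fits of normalized response.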

[9] = target: ATP-dependent DNA helicase Q1 (Homo sapiens) (UniProt P46063); assay: qHTS Validation Assay for Inhibitors of RecQ-Like Dna Helicase 1 (RECQ1) (AID 2353);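 also: plate controls were DMSO vehicle for no effect and enzyme-free control for full effect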
Sequence of ATP-dependent DNA helicase Q1 (Homo sapiens) (P46063 whole entry, looked up): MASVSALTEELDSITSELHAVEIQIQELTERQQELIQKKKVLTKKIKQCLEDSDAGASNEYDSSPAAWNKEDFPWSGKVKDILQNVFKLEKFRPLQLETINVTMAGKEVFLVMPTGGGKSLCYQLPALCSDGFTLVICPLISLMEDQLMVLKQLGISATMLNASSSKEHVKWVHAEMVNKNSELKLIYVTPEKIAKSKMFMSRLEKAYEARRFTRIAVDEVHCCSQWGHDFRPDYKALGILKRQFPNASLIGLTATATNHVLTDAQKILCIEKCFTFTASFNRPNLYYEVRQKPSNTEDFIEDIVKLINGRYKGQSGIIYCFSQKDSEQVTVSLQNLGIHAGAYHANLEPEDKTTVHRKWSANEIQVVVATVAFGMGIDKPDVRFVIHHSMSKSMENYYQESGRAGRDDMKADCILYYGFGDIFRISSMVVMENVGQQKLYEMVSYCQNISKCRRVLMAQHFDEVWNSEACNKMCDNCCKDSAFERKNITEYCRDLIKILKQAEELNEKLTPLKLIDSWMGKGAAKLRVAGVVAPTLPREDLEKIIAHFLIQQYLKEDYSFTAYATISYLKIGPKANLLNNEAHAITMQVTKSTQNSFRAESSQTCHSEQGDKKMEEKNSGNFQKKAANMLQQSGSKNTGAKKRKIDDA
How it was run: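 50 nM RECQ1T1 preincubated 15 min with compound in Tris pH 8.0 buffer with MgCl2, DTT, Tween-20 and 2.5 ug/ml poly(dI-dC); started with 200 nM TAMRA/BHQ-2 forked duplex and 2 mM ATP. Unwinding read as fluorescence (525/598 nm), two reads 2 h apart.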

[10] = target: RecQ-like DNA helicase BLM (Homo sapiens) (UniProt P54132); assay: qHTS Validation Assay for Inhibitors of Bloom's syndrome helicase (BLM) (AID 2364);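 also: plate controls were DMSO vehicle for no effect and enzyme-free control for full effect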
Sequence of RecQ-like DNA helicase BLM (Homo sapiens) (P54132 whole entry, looked up): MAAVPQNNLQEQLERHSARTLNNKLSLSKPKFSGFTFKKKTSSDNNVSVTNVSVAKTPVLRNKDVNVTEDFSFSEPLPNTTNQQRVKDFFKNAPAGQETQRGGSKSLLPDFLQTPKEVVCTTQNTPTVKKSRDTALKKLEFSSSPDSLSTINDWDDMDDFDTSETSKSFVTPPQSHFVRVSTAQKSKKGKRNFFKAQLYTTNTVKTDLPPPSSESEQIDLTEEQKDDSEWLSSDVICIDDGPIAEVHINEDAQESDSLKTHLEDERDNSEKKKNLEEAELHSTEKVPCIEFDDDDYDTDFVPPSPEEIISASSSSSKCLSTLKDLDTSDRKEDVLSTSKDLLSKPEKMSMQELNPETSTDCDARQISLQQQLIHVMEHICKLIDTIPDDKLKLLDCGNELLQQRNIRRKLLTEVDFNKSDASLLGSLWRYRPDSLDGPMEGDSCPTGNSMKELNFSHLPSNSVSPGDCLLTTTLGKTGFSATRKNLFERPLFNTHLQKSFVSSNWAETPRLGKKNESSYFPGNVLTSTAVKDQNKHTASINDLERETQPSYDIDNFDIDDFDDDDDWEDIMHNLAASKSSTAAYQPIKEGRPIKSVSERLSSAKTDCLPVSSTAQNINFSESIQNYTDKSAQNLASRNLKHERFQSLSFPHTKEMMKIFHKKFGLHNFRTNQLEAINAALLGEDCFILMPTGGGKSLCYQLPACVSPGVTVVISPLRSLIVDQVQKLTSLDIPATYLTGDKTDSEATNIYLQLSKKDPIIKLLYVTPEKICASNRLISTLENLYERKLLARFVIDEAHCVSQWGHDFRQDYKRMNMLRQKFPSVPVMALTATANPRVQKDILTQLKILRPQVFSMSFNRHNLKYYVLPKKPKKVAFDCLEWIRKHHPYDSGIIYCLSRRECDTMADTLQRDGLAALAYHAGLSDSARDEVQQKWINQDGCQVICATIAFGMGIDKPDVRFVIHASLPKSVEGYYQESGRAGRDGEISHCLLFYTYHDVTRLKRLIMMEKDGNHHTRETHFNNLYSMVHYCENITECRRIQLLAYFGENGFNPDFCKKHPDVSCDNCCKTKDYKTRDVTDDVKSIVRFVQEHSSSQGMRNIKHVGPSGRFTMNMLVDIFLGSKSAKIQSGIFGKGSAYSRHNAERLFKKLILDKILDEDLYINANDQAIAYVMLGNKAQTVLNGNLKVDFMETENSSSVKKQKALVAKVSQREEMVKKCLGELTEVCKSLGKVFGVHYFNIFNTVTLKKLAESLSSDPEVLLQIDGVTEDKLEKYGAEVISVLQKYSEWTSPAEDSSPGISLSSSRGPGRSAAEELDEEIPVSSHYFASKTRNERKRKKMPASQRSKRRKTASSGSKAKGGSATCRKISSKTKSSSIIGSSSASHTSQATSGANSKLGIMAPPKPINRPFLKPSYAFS
How it was run: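 Forked 20-bp duplex substrate (200 nM, TAMRA/BHQ-2) plus 2 mM ATP added after 15 min compound preincubation with 50 nM enzyme, pH 8.0, poly(dI-dC) 2.5 ug/ml. Strand separation followed by fluorescence (525/598 nm) over 2 h, normalized to enzyme-free and DMSO controls.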

[11] = Validation screen for inhibitors of Lassa infection (AID 463096; calls by dose curve; also: % is scaled to controls: 0 for no effect and ±100 for the full control effect)
[12] = Validation screen for small molecules that induce DNA re-replication in MCF 10A normal breast cells (AID 463097); also: 0% is about no effect; nearly all actives have a fitted effect of over 60% in size
How it was run: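 Image-based qHTS: normal breast cells are incubated with compound for 48 hr, stained with Hoechst, and scanned for total nuclear fluorescence. Compounds raising the fraction of nuclei with elevated DNA content count as re-replication inducers.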

[13] = Quantitative high throughput screen for delayed death inhibitors of the malarial parasite plastid, 96 hour incubation (AID 488745); also: series mostly up to about 29 µM; % is scaled to controls: 0 for no effect and ±100 for the full control effect; nearly all actives have a fitted effect of over 70% in size
How it was run: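 P. falciparum carrying an integrated firefly luciferase reporter, grown in erythrocytes (2% hematocrit, 0.1% parasitemia final) in RPMI 1640/0.5% Albumax, was exposed to compound for 96 h (two generations) at 37 C, 5% CO2. Luminescence decrease indicated growth inhibition.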

[14] = Quantitative high throughput screen for delayed death inhibitors of the malarial parasite plastid, 48 hour incubation (AID 488752); also: % is scaled to controls: 0 for no effect and ±100 for the full control effect; nearly all actives have a fitted effect of over 65% in size
How it was run: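 Erythrocytes infected with P. falciparum carrying an integrated firefly luciferase reporter (2% hematocrit, 0.1% parasitemia final) were exposed to compounds in RPMI 1640/0.5% Albumax for 48 h at 37 C, 5% CO2. Growth inhibition was scored as reduced luminescence.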

[15] = target: M-phase phosphoprotein 8 (Homo sapiens) (UniProt Q99549); assay: qHTS Validation Assay for Inhibitors for MPP8 Chromodomain Interactions with Methylated Histone Tails (AID 488949);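 also: 50 nM MPP8 with 50 nM peptide preformed then compounds added for 30 min; AlphaScreen signal from MPP8 chromodomain bound to biotinylated H3K9me3 peptide; top concentration of the series differs between compounds; % is scaled to controls: 0 for no effect and ±100 for the full control effect; nearly all actives have a fitted effect of over 55% in size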
How it was run: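 50 nM MPP8 + 50 nM b-H3K9me3 peptide, PBS pH 7.4/0.01% Tween-20, 30 min RT; + cpd 30 min RT; + AlphaScreen donor/Ni-chelate acceptor beads 10 ug/mL final, 30 min dark; luminescence read.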

[16] = target: Transient receptor potential cation channel subfamily V member 1 (Homo sapiens) (UniProt Q8NER1); assay: HTS Assay for Compounds that Act as Enhancers of the Vanilloid Receptor 1 (AID 488979); also: 0% is about no effect
How it was run: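 Calcium influx kinetics via Fluo-8 (480/520 nm) in TRPV1-expressing cells, 2000/well cultured overnight at 35.5C. Compound-alone read 3 min (agonist phase), followed by EC20 capsaicin challenge for 2 min (enhancer phase).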

[17] = target: Thyrotropin receptor (Homo sapiens) (UniProt P16473); assay: qHTS Assay for Antagonists of the Thyroid Stimulating Hormone Receptor (AID 488980); also: series mostly up to about 58 µM; 0% is about no effect
Sequence of Thyrotropin receptor (Homo sapiens) (P16473 whole entry, looked up): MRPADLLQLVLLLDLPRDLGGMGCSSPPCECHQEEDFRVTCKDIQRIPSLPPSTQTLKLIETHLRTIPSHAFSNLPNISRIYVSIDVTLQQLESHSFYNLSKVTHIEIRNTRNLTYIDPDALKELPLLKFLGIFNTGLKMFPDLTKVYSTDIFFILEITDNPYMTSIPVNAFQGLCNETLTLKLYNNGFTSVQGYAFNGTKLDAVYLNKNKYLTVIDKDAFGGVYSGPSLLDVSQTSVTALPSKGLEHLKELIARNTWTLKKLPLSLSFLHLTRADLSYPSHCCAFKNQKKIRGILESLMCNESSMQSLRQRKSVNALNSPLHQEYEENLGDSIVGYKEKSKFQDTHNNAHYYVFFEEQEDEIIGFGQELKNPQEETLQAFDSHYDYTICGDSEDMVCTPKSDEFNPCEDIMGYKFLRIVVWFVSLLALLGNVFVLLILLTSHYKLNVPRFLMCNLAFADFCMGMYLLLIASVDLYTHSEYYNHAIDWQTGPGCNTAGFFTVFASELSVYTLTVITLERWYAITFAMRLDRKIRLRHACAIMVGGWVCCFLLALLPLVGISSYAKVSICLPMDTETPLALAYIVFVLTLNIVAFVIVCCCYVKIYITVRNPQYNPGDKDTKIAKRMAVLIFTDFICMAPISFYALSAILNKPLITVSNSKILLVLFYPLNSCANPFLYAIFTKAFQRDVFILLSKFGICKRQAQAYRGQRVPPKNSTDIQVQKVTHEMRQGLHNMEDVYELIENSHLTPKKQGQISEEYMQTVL
How it was run: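 Readout is cAMP by HTRF competition between cellular cAMP and cAMP-d2 for a cryptate-labelled antibody. Antagonism was assessed in TSHR-transfected HEK293 cells stimulated with 4 nM TSH (EC80, final) in the presence of RO 20-1724.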

[18] = target: Thyrotropin-releasing hormone receptor (Homo sapiens) (UniProt P34981); assay: qHTS for Small Molecule Agonists and Allosteric Enhancers of Human TRH Receptor: Validation Screen for Agonists (AID 493127;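 active = calcium activation more than 3 SD above the typical response in the agonist read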;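 also: intracellular calcium rise by fluo-8 fluorescence before TRH EC20 addition; 0% is about no effect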); conditions: TRH receptor agonist cell assay; at 2 µM; hits give high values
How it was run: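 TRHR-expressing cells were plated overnight in serum-containing medium, then loaded with fluo-8 calcium dye at room temperature for 30 min–1.5 h. After a 10 s baseline, compound was pin-transferred and calcium fluorescence (ex 480/em 530) read kinetically for agonist response.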

[19] = target: Galactokinase (Homo sapiens) (UniProt P51570); assay: qHTS Validation Assay for Inhibitors of Human Galactokinase (GALK) (AID 493189); also: 0% is about no effect
Sequence of Galactokinase (Homo sapiens) (P51570 whole entry, looked up): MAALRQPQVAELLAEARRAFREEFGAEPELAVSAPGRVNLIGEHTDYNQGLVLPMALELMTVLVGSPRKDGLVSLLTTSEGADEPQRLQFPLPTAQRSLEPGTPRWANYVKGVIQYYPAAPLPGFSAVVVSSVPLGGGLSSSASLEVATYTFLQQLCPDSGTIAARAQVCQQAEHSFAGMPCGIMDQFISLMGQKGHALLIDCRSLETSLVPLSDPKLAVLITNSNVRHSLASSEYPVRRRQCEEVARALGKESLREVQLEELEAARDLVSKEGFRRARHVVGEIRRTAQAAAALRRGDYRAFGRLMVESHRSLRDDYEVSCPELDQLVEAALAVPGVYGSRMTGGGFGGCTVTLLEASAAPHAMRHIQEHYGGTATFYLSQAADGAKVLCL
How it was run: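 5 nM GALK / 100 uM galactose / 35 uM ATP, 20 mM HEPES pH8.0, 5 mM MgCl2, 60 mM NaCl, 1 mM DTT, 0.01% BSA (final). RT 1 h; Kinase-Glo Plus luminescence.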

[20] = target: Ubiquitin carboxyl-terminal hydrolase 1 (Homo sapiens) (UniProt O94782); assay: Inhibitors of USP1/UAF1: Pilot qHTS (AID 504865);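 also: rhodamine fluorescence freed from ubiquitin-rhodamine substrate followed over time; top concentration of the series differs between compounds; % is scaled to controls: 0 for no effect and ±100 for the full control effect; nearly all actives have a fitted effect of over 35% in size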
How it was run: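 In 50mM HEPES pH 7.8 containing 0.5mM EDTA, 1mM TCEP, 0.1 mg/ml BSA and 0.01% Tween-20, 1nM USP1/UAF1 is exposed to compound for 15 min, then Ub-Rho (150nM final) is added and fluorescence is read over time.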

[21] = target: DNA dC->dU-editing enzyme APOBEC-3G (Homo sapiens) (UniProt Q9HC16); assay: qHTS for inhibitors of Vif-A3G interactions: Validation (AID 588379); also: 0% is about no effect
Sequence of DNA dC->dU-editing enzyme APOBEC-3G (Homo sapiens) (Q9HC16 whole entry, looked up): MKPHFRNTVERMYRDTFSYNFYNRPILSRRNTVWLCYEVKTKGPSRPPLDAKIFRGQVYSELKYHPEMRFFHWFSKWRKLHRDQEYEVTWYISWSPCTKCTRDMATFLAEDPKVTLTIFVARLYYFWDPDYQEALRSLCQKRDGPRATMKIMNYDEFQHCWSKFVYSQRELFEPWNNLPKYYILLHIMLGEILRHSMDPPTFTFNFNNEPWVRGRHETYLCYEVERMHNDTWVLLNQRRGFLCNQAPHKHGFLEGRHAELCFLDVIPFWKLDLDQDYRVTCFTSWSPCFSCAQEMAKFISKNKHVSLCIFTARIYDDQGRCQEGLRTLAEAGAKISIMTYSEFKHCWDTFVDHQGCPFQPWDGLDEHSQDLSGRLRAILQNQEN
How it was run: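 HeLa cells stably expressing Vif and A3G-eYFP, 700 cells/well, incubated overnight at 37 deg C, then exposed to compound overnight at 37 deg C. Inhibition of Vif-mediated degradation read as increased yellow fluorescence (Ex 488/Em 500-530) by laser-scanning cytometry.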

[22] = target: Voltage-gated inwardly rectifying potassium channel KCNH2 (Homo sapiens) (UniProt Q12809); assay: qHTS Assay for Small Molecule Inhibitors of the Human hERG Channel Activity (AID 588834);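 also: top concentration of the series differs between compounds; % is scaled to controls: 0 for no effect and ±100 for the full control effect; lower thallium flux fluorescence means stronger hERG block; nearly all actives have a fitted effect of over 50% in size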
Sequence of Voltage-gated inwardly rectifying potassium channel KCNH2 (Homo sapiens) (Q12809 whole entry, looked up): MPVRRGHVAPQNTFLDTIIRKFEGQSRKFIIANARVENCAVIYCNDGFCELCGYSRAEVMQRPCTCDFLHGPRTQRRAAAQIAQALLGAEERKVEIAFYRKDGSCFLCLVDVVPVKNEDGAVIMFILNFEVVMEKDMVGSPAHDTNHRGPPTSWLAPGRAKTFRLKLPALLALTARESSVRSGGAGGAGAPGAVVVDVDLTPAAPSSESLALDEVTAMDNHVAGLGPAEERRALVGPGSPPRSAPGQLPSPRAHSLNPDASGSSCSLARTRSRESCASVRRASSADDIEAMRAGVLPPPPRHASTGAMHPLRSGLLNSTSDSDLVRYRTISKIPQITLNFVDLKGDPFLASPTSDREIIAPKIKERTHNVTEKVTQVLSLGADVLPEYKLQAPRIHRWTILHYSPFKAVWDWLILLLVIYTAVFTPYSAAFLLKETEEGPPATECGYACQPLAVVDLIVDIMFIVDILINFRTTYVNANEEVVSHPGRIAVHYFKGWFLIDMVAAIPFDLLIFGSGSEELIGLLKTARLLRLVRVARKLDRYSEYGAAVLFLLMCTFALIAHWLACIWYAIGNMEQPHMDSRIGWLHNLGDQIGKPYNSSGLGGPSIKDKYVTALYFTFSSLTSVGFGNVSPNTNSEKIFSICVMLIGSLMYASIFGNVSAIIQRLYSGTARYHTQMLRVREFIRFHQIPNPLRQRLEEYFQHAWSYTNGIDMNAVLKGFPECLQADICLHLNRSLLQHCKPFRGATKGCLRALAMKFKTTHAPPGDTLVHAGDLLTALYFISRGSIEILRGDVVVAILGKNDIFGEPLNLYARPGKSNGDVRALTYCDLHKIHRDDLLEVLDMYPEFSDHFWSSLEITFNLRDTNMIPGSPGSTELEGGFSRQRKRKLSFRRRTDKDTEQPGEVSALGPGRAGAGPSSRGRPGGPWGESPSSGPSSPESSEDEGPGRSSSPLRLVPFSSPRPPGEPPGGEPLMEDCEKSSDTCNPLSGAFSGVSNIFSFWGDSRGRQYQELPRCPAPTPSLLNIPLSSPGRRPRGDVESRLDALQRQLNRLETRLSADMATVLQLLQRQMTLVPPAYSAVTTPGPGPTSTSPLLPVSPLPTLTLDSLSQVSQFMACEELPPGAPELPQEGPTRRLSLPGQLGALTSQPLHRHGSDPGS
How it was run: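 hERG-BacMam U2OS, 2000 cells/well; 0.7X FluxOR loading 1 hr RT dark; cpd ~10 min 37 °C; stim buffer; FDSS fluorescence 2 min @ 1 s; AC50 Hill fit.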

[23] = tested on: Zika virus NS2B-NS3 protease; assay: Primary screen GU AMC qHTS for Zika virus inhibitors (AID 1347154);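 also: 0% = no-inhibitor control and -100% = no-enzyme control; nearly all actives have a fitted effect of over 70% in size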
How it was run: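 Fluorogenic AMC-substrate cleavage by noncovalent NS2B-NS3 protease complex (25 nM, pH 8.0 Tris buffer with Tween 20) followed for 15 minutes at room temperature (~20% conversion). Percent inhibition from ex340/em450 signal change, fitted by 4-parameter Hill equation.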

[24] = Primary qHTS for small molecule stabilizers of the endoplasmic reticulum resident proteome: Secreted ER Calcium Modulated Protein (SERCaMP) assay (AID 1508630); also: % is scaled to controls: 0 for no effect and ±100 for the full control effect
How it was run: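 GLuc-SERCaMP-expressing SH-SY5Y cells, pretreated 16 h with compound, are challenged with thapsigargin to empty ER calcium stores; after 4 h, coelenterazine is added directly to the medium and luminescence is imaged.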

N[C@H](CCCCCP(=O)(O)O)C(=O)O
inactive: Potency [1] | Potency [2] | Potency [3] | Potency [4] | Potency [5] | Potency [6] | Potency [7] | outcome [8] | Potency [9] | Potency [10] | Potency [11] | Potency [12] | Potency [13] | Potency [14] | Potency [15] | outcome [16] | outcome [17] | activation [18] -0.125% | outcome [19] | Potency [20] | Potency [21] | Potency [22] | Potency [23] | Potency [24]
